# Values of other authors in PubChem BioAssay AID977608.
# Among all 4,300 compounds or so, about 4,300 (100%) were called active. No cut-off is given here; in the data, nearly all actives have IC50 up to about 1400 µM. So high a share suggests a set chosen from earlier hits. Some of the results follow.
# Assay: protein-ligand inhibition affinities from structures – PDB-derived complexes (AID 977608)
smiles,measurement,setting,value
O=C(Cc1ccccc1)Nc1nnc(CC=S)s1,IC50,"literature IC50, protein: human glutaminase, PDB entry 3vp1",3.3 µM (active)
COc1cc(-c2ccc(NNc3ccc4c(S(O)(O)O)cc(S(O)(O)O)c(N)c4c3O)c(OC)c2)ccc1N=Nc1ccc2c(S(O)(O)O)cc(S(O)(O)O)c(N)c2c1O,IC50,"literature IC50, protein: Macrophage migration inhibitory factor, PDB entry 3u18",0.81 µM (active)
O=c1cc([C@H]2CCN[C@@H](Cc3ccccc3)C2)o[nH]1,IC50,"literature IC50, protein: plasminogen kringle 1, PDB entry 4cik",0.37 µM (active)
C[C@@]1(c2cc(NC(=O)c3ccc(Cl)cn3)ccc2F)C[C@@H]2C[C@@H]2C(N)N1 (stereo not given in full),IC50,"literature IC50, protein: BETA-SECRETASE 1, PDB entry 4bfd",0.096 µM (active)
CN(C)c1ccc2c(c1)CCN(c1cccc(-c3cc(Nc4ccc(C(=O)N5CCOCC5)cn4)c(=O)n(C)c3)c1CO)C2=O,IC50,"literature IC50, protein: Tyrosine-protein kinase BTK, PDB entry 4rfy",0.1 µM (active)
C[C@@H](O[P+](O)(O)O)[C@H](NC(=O)[C@H](CO)NC(=O)[C@H](Cc1cncn1CCCCCCCCc1ccccc1)NC(=O)CCNC(=O)c1ccc(CO)cc1)C(N)=O,IC50,"literature IC50, protein: Serine/threonine-protein kinase PLK1, PDB entry 4whh",0.04 µM (active)
CC(=O)N[C@@H](Cc1cncn1CCCCCCCCc1ccccc1)C(=O)N[C@@H](CO)C(=O)N[C@H](C(N)=O)[C@@H](C)O[P+](O)(O)O,IC50,"literature IC50, protein: Serine/threonine-protein kinase PLK1, PDB entry 4rcp",4.42 µM (active)
C[C@H](O[P+](O)(O)O)[C@H](NC(=O)[C@H](CO)NC(=O)[C@H](Cc1cncn1CCCCCCCCc1ccccc1)NC(=O)CCCNC(=O)c1ccccc1)C(N)=O,IC50,"literature IC50, protein: Serine/threonine-protein kinase PLK1, PDB entry 4whl",0.4 µM (active)
O=C(C/C=C1\C=C(C(=O)c2ccc(F)cc2)C=N1)C[C@@H](O)C(=O)O,IC50,"literature IC50, protein: DNA nucleotidylexotransferase, Tdt core, PDB entry 4iqu",0.58 µM (active)
O=C(NO)c1coc(-c2ccccc2C(F)(F)F)n1,IC50,"literature IC50, protein: METHIONINE AMINOPEPTIDASE, PDB entry 4a6v",1.9 µM (active)
CN1CCN(c2ccc(N=C3CC(=O)N(c4ccc(Cl)cc4)N=C3c3ncn[nH]3)cc2)CC1,IC50,"literature IC50, protein: MEMBRANE PRIMARY AMINE OXIDASE, PDB entry 4bty",0.02 µM (active)
COC1=CC2=C(C(=O)C1)C(=O)O[C@H](C)CCCC(=O)[C@@H](O)[C@@H](O)C/C=C/2,IC50,"literature IC50, protein: Mitogen-activated protein kinase 1, PDB entry 2E14",0.08 µM (active)
COC1=CC2=C(C(=O)C1)C(=O)O[C@@H](C)CCCC(=O)[C@@H](O)[C@@H](O)C/C=C/2,IC50,"literature IC50, protein: Mitogen-activated protein kinase 1, PDB entry 3w55",0.08 µM (active)
NC(=O)c1cccc(N)c1,IC50,"literature IC50, protein: Tankyrase-2 TNKS2, PDB entry 4pml",30 µM (active)
CCOc1ccc2cc(-c3nn(C(C)(C)C)c(N)c3C(N)=O)cnc2c1,IC50,"literature IC50, protein: Calmodulin-domain protein kinase 1 CDPK1, PDB entry 4ona",0.007 µM (active)
CN(C)CCOc1ccc(-c2cc3c(NCCc4ccc(NC(=O)Nc5ccccc5)cc4)ncnc3o2)cc1,IC50,"literature IC50, protein: Aurora kinase A (T288D mutation), PDB entry 4jbo",0.024 µM (active)
O=C(Nc1ccccc1)Nc1ccc(CCNc2ncnc3oc(-c4ccc(OCCN5CCC(O)CC5)cc4)cc23)cc1,IC50,"literature IC50, protein: Aurora kinase A (T288D mutation), PDB entry 4jbp",0.041 µM (active)
CC(C)(O/N=C(\C(=O)N[C@H](C=O)[C@@H](CNC(=O)NCc1cc(=O)c(O)cn1O)NS(O)(O)O)c1csc(N)n1)C(=O)O,IC50,"literature IC50, protein: Penicillin-binding protein 3, PDB entry 4l0l",0.054 µM (active)
CCN1CCN(c2nc(O)c(Cc3ccc(Cl)c(Cl)c3)s2)CC1,IC50,"literature IC50, protein: Ectonucleotide pyrophosphatase/phosphodiesterase family member 2, PDB entry 3waw",0.58 µM (active)
CN1CCN(c2nc(O)c(Cc3ccc(Cl)c(Cl)c3)s2)CC1,IC50,"literature IC50, protein: Ectonucleotide pyrophosphatase/phosphodiesterase family member 2, PDB entry 3wav",0.18 µM (active)
c1ccc2c(c1)[nH]c1cncnc12,IC50,"literature IC50, protein: DUAL SPECIFICITY PROTEIN KINASE TTK, PDB entry 4bi0",58.6 µM (active)
Cc1cccc(Cc2nn(C(C)(C)C)c3ncnc(N)c23)c1,IC50,"literature IC50, protein: Proto-oncogene tyrosine-protein kinase Src, PDB entry 4lgg",0.003 µM (active)
O=CN1CCN(c2nc(-c3ccccc3)ns2)CC1,IC50,"literature IC50, protein: Fatty-acid amide hydrolase 1, PDB entry 4hbp",0.0038 µM (active)
N=CCNC(=O)[C@@H]1C[C@@H](S(=O)(=O)c2ccccc2)C[C@H]1C(=O)N1CCOCC1,IC50,"literature IC50, protein: CATHEPSIN S, PDB entry 4bsq",0.0007 µM (active)
C=C1CC[C@@H](O[C@H]2C[C@@](O)([C@H](C)NC(=O)c3[nH]c(C)c(Cl)c3Cl)[C@H](O)[C@@H](C)O2)[C@@H]2C=C[C@H](C)[C@H](/C(O)=C3/C(=O)[C@H](C(C)C)N([C@@H]4O[C@@H](C)[C@@H](OC(N)=O)[C@@H](OC(C)=O)[C@H]4OC)C3=O)[C@@H]12,IC50,"literature IC50, protein: DNA GYRASE SUBUNIT B GyrB24, PDB entry 4urm",0.009 µM (active)
same,IC50,"literature IC50, protein: DNA TOPOISOMERASE IV, B SUBUNIT ParE43, PDB entry 4url",0.5 µM (active)
C/C=C\NC(=O)Nc1nc2cc(-c3cccnc3)c(=O)n(CCC(C)C)c2s1,IC50,"literature IC50, protein: Topoisomerase IV subunit B, PDB entry 4mot",0.05 µM (active)
COc1cc(-c2n[nH]c3ccc(C[C@@H](C#N)C(=O)NC(C)(C)CO)cc23)cc(OC)c1OC,IC50,"literature IC50, protein: Ribosomal protein S6 kinase alpha-3 (T493M muation), PDB entry 4jg8",0.0025 µM (active)
O=C1N=Nc2nnc(-c3c(-c4ccccc4)nn4ccccc34)cc21,IC50,"literature IC50, protein: Insulin receptor (K1278N mutation), PDB entry 4ibm",1.8 µM (active)
Cc1ccccc1S(=O)(=O)N(CCN(Cc1cncn1C)c1ccc(C=N)cc1)CC1CCN(C(=O)OC(C)(C)C)CC1,IC50,"literature IC50, protein: CaaX farnesyltransferase alpha subunit Ram2, PDB entry 4lnb",0.275 µM (active)
COc1ccccc1-c1noc2nc(C)[nH]c(=O)c12,IC50,"literature IC50, protein: Class III chitinase ChiA1, PDB entry 4tx6",2.6 µM (active)
CC[C@H](C)[C@H](NC(=O)[C@@H](c1cc(Cl)cc(Cl)c1)N(C)C)C(=O)NCc1ccnc(C=N)n1,IC50,"literature IC50, protein: Protease AVP8, PDB entry 4pis",0.06 µM (active)
COc1ccc([C@]2(C)CCSC(N)N2)cc1 (stereo not given in full),IC50,"literature IC50, protein: BETA-SECRETASE 1, PDB entry 4bek",41.2 µM (active)
Cc1ccc(-c2cc3c(NC([P+](O)(O)O)[P+](O)(O)O)ncnc3s2)cc1,IC50,"literature IC50, protein: Farnesyl pyrophosphate synthase, human FPPS, PDB entry 4jvj",0.022 µM (active)
O[P+](O)(O)C(Nc1ncnc2sc(-c3ccc(C4C=C4)cc3)cc12)[P+](O)(O)O,IC50,"literature IC50, protein: Farnesyl pyrophosphate synthase, human FPPS, PDB entry 4l2x",0.039 µM (active)
